In PubChem BioAssay (NCATS):
Records with an inconclusive call do not appear. The source made the active and inactive calls. Calls follow the shape of the dose curve; as a rule, active = well fitted inhibition curve with a large enough effect; inconclusive = small, poorly fitted or top-dose-only effect; inactive = flat fitted curve, though single readings scatter.

What follows are compounds tested on HACAT (assay: qHTS assay to identify novel small-molecules to repurpose for Merkel cell carcinoma treatment (AID 1296009; also: nearly all actives have a fitted effect of over 60% in size)). Conditions: MCC and control cell lines, CellTiter-Glo viability, 72 h; at 44.8 µM (top of the series) unless noted.
Source text: MCC is a rare and aggressive neuroendocrine skin cancer with limited treatment options. Approximately 80% of MCCs have the Merkel cell polyomavirus (MCPyV) DNA integrated into the host genome (virus-positive: VP-MCC) and viral oncogenes drive oncogenesis. The remaining MCCs are virus-negative (VN-MCC) and are caused by UV mutagenesis. To identify novel treatments for VP-MCC and/or VN-MCC we screened three VP-MCC cell lines (WAGA, MKL-1, MKL-2), three VN-MCC cell lines (MCC-13, MCC-26, UISO), and four immortalized, non-transformed control cell lines (HaCaT, HEK293T, CRL7250, NIH-3T3) against ~2,400 compounds in the NCGC Pharmaceutical Collection (NPC) and ~1,900 compounds in the Mechanism Interrogation PlatE (MiPE). Using cell viability as a readout (CellTiter-Glo assay) we found both overlapping and distinct drugs that can be repurposed for the treatment of VP-MCC and VN-MCC.
A high-throughput screen was conducted in 1536-well white flat bottom plates (Corning) on a Kalypsys robotic system. Cell lines WAGA, MKL-1, MKL-2, MCC-13, MCC-26, UISO, HaCaT, HEK293T, CRL7250, and NIH-3T3 were screened against 2 small molecule annotated drug libraries NPC and MIPE in dose response (8 and 11 pt. respectively) measuring cell viability after 72 hours of incubation. […] A 1,536 pintool (Kalypsys) was used to transfer 23 nL of compound in DMSO to the 1,536-well assay plates. After 72 hr incubation at 37 degree celsius, 2.5 uL of CellTiter-Glo (Promega) was dispensed into each well using a BiorapTR. Plates were incubated at room temperature for 10 min, transferred to a ViewLux (PerkinElmer) and the luminescence was recorded using an exposure time of 2 seconds. Relative luminescence units (RLUs) were normalized to in-plate controls (no cells as a positive (cytotoxicity) control, DMSO as negative control) and the normalized data was processed using NCATS in-house software.

Row | Structure (SMILES) | outcome
1 | Cc1ccc(C2(COC(=O)C(C)C)CO2)c(OC(=O)C(C)C)c1 (configuration not stated) | inactive
2 | N#CCC(C1CCCC1)n1cc(-c2ncnc3[nH]ccc23)cn1 (configuration not stated) | inactive
3 | CC1CCC2C(C)(C)C(O)CCC2(C)C12Cc1c(O)cc3c(c1O2)CN(C(CCCN=C(N)N)C(=O)O)C3=O (configuration not stated) | inactive [at 17.4 µM]
4 | C=C1/C(=C/C=C2\CCC[C@]3(C)[C@@H]([C@H](C)/C=C/C(=O)C4CC4)CC[C@@H]23)C[C@@H](O)C[C@@H]1O | inactive
5 | COc1cc(O)ccc1OCCNCC(O)COc1cccc2[nH]c3ccccc3c12 (configuration not stated) | inactive
6 | COc1ccc2c(c1)C[C@H](C(=O)Nc1ccc(-c3cn[nH]c3)cc1OCCN(C)C)CO2 | inactive
7 | C/C=C(/COC(=O)/C(C)=C/C)C(=O)OC/C=C/c1ccc(OC)cc1 | inactive
8 | CC(C)[C@@H](C)/C=C/[C@@H](C)[C@H]1CC[C@H]2C3=CC=C4C[C@@H](O)CC[C@]4(C)C3=CC[C@]12C | inactive
9 | O=C(NCc1ccc(Oc2ccccc2)cc1)c1nc(-c2cc(Br)c(O)c(Br)c2)no1 | inactive
10 | O=C1c2c(O[C@@H]3O[C@H](CO)[C@@H](O)[C@H](O)[C@H]3O)cc(O)cc2OC1(O)Cc1ccc(O)cc1 (some centres not stated) | inactive [at 17.4 µM]
11 | CC1CCC2C(=CCC(O)C2(C)C)C1(C)Cc1c(O)cc(CO)c(C=O)c1O (configuration not stated) | inactive
12 | CC/C(=C(\c1ccc(O)cc1)c1ccc(OCCNC)cc1)c1ccccc1 | inactive
13 | CC(=O)c1c(OCCN2CCCCC2)c(OCCC(C)c2ccc(F)cc2)c2oc(C)nc2c1C (configuration not stated) | inactive
14 | C=C(C)C(=O)OC1[C@@H]2C(=C)C(=O)O[C@@H]2C[C@@H](C)[C@@H]2C=CC(=O)[C@@]12C (some centres not stated) | inactive
15 | CCC(C)n1cc(C)c2c(C(=O)NCc3c(C)cc(C)[nH]c3=O)cc(-c3ccc(N4CCNCC4)nc3)cc21 (configuration not stated) | inactive
16 | CNC(=O)c1cccc2cc(Oc3ccnc4cc(OCC5(N)CC5)c(OC)cc34)ccc12 | inactive
17 | CCCCn1ccc(N2CCC(c3ccccc3)CC2)c(Cl)c1=O | inactive
18 | C[C@@H](c1nc(-c2ccc(C#N)cc2)cs1)[C@](O)(Cn1cncn1)c1cc(F)ccc1F | inactive
19 | COc1cc(O)c(C(=O)CCc2ccc(O)cc2)c(O[C@@H]2O[C@H](CO)[C@@H](O)[C@H](O)[C@H]2O)c1 | inactive [at 17.4 µM]
20 | COc1cc(-c2cc(-c3ccc(N4CCNCC4)cc3)cnc2C)cc(OC)c1OC | inactive
21 | CCC[C@@H](NC(=O)N1C(=O)C(CC)(CC)[C@@H]1Oc1ccc(C(=O)N2CCN(C)CC2)cc1)c1ccc2c(c1)OCO2 | inactive
22 | C=C1CC[C@@H]2[C@](C)(CO)[C@H](O)CC[C@@]2(C)[C@@H]1C/C=C1/C(=O)OC[C@@H]1O | inactive
